This is part of a sample that, as a whole, favours compounds with a hit. Of some 83,000 tested, about 20% had one in any assay.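 Step 1: grow cells in 96-well plates. Step 2: add test compound at a single concentration. Step 3: incubate 48 h. Step 4: record percent growth.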 A number with no mark means an inactive call. The source made the active and inactive calls. The calls were made as follows: active = growth percent below 10; inactive = the rest.
How the values were obtained:
Assay in all cases: NCI-60 one-dose screen, 48 h (100 = growth as untreated, 0 = no growth, -100 = all killed)
NCI-H226 lung = conditions: 10 µM unless noted
NCI-H322M lung = conditions: 10 µM unless noted
HOP-62 NSCLC = conditions: 10 µM unless noted
A549/ATCC NSCLC = conditions: 10 µM unless noted
COLO 205 colon = conditions: 10 µM
UACC-62 melanoma = conditions: 10 µM unless noted
TK-10 renal = conditions: 10 µM unless noted
ACHN renal = conditions: 10 µM unless noted
CAKI-1 renal = conditions: 10 µM unless noted
MOLT-4 leukemia = conditions: 10 µM
RPMI-8226 leukemia = conditions: 10 µM unless noted
OVCAR-3 ovarian = conditions: 10 µM unless noted
HS 578T breast = conditions: 10 µM unless noted
T-47D breast = conditions: 10 µM unless noted
HT29 colon = conditions: 10 µM unless noted
UO-31 renal = conditions: 10 µM unless noted

In the case of OB([O][Hg][c]1ccccc1)[O][Hg][c]1ccccc1, the growth (NCI-H226 lung) is reported as 54.9%, the growth (NCI-H322M lung) is reported as -22.4% (active) and the growth (HOP-62 NSCLC) is reported as -90.3% (active). For the same compound, the growth (A549/ATCC NSCLC) was 24%, the growth (COLO 205 colon) was -100% (active) and the growth (UACC-62 melanoma) was -99.1% (active). For the same compound, the growth (TK-10 renal) was -94.5% (active), the growth (ACHN renal) was -95.6% (active) and the growth (CAKI-1 renal) was -92.4% (active). The growth (MOLT-4 leukemia) was -38.8% (active), the growth (RPMI-8226 leukemia) was -44.4% (active) and the growth (OVCAR-3 ovarian) was -89.6% (active). The growth (HS 578T breast) was -5.59% (active) and the growth (T-47D breast) was -42.4% (active).

In the case of FC(F)=C(F)c1ccccc1, the growth (NCI-H226 lung) is reported as 113%, the growth (NCI-H322M lung) is reported as 104% and the growth (HOP-62 NSCLC) is reported as 87.4%. The growth (A549/ATCC NSCLC) was 108%, the growth (COLO 205 colon) was 104% and the growth (HT29 colon) was 104%. It also gave a growth (UACC-62 melanoma) of 107%, a growth (UO-31 renal) of 83.7% and a growth (TK-10 renal) of 89.7%. The growth (CAKI-1 renal) was 109%, the growth (MOLT-4 leukemia) was 92.6% and the growth (RPMI-8226 leukemia) was 97.5%. For the same compound, the growth (OVCAR-3 ovarian) was 114% and the growth (T-47D breast) was 80.5%.

C[CH2][Pb]([CH2]C)([CH2]C)[O]C(=O)COc1ccccc1 was tested, and the growth (NCI-H226 lung) was 23.2%, the growth (NCI-H322M lung) was 0.448% (active) and the growth (HOP-62 NSCLC) was -9.05% (active). The growth (COLO 205 colon) was 1.67% (active), the growth (HT29 colon) was 4.3% (active) and the growth (UACC-62 melanoma) was 25.3%. The growth (UO-31 renal) was -6.3% (active), the growth (ACHN renal) was 11.5% and the growth (CAKI-1 renal) was -5.81% (active). For the same compound, the growth (OVCAR-3 ovarian) was -2.95% (active), the growth (HS 578T breast) was 4.72% (active) and the growth (T-47D breast) was 17.2%.

C[As](=O)(O)c1ccc(C(=O)O)cc1 showed a growth (NCI-H226 lung) of 99.7%, a growth (NCI-H322M lung) of 115% and a growth (HOP-62 NSCLC) of 108%. The growth (A549/ATCC NSCLC) was 106%, the growth (COLO 205 colon) was 115% and the growth (UACC-62 melanoma) was 101%. The growth (UO-31 renal) was 93.2%, the growth (TK-10 renal) was 107% and the growth (ACHN renal) was 114%. For the same compound, the growth (MOLT-4 leukemia) was 110%, the growth (RPMI-8226 leukemia) was 101% and the growth (HS 578T breast) was 113%. It also gave a growth (T-47D breast) of 110%.

— PubChem BioAssay (NCI)
